In PubChem BioAssay AID2014 (Sanford-Burnham Center for Chemical Genomics, 2009):
Among all 290,000 compounds or so, about 3,000 (1%) were called active. No rule for the calls is given here. For the sample, actives were picked, then their nearest neighbours and some compounds at random.

Target: Polyadenylate-binding protein 1 (Homo sapiens) (UniProt P11940)
Assay: PABP poly(A) RNA binding inhibitors, primary screen, biochemical, fluorescence polarization, uHTS (AID 2014);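 also: calls also rest on retests at 20 µM and on dose response follow-up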
Details: stronger effect = higher value

Polyadenylate-binding protein 1 (Homo sapiens), sequence (P11940 whole entry, looked up): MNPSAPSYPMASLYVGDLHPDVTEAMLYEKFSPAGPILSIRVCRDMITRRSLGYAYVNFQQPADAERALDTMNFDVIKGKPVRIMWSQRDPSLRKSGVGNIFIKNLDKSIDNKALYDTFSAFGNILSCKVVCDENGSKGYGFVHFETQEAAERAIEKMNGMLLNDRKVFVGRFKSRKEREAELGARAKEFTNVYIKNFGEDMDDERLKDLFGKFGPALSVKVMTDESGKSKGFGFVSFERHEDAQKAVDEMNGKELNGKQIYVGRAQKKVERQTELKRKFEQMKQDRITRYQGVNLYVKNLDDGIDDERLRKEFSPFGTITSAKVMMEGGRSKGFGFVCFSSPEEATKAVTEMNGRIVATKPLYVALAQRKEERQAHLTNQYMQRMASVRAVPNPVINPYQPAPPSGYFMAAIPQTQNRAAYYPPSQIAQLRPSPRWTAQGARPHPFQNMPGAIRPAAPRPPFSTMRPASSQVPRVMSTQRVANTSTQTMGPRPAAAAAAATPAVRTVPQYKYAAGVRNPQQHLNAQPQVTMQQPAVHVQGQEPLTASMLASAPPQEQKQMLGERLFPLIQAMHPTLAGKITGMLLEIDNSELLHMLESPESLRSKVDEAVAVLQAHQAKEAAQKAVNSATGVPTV

SMILES | inhibition (at 35 µM) | inhibition (confirmation repeats, at 20 µM) [%]
CCOC(=O)c1c(S(=O)(=O)Nc2ccc(CN3CCC(C)CC3)cc2)c(C)n(C)c1C | -2.2% (inactive) | 
CC1=C(C(=O)OCC2CCCCC2)C(c2ccc(F)cc2)NC(=O)N1 (centres undefined) | 0.3% (inactive) | 
O=C(Nc1ncc2c(n1)-c1ccccc1OC2)c1ccc(Cl)cc1 | 4.5% (inactive) | 
COc1ccc(NS(=O)(=O)c2cc(NC(=O)C3CCCCC3)ccc2N2CCOCC2)cc1 | 67.6% (active) | 92.5
Cc1ccc2c(c1)N(CC(=O)N1CCOCC1)C(=O)CO2 | 2.5% (inactive) | 
Cc1ccc(C(=O)O)cc1-c1ccc(/C=C2\SC(=O)N(CC(=O)Nc3ccc4c(c3)OCO4)C2=O)o1 | 62.5% (active) | 
Cn1c2ccccc2c(=O)c2c(=O)n(Cc3ccco3)c(COc3ccccc3)nc21 | 1.9% (active) | 54.5
Cc1ccc(-c2csc(N(Cc3ccco3)C(=O)c3cccs3)n2)cc1 | -9.4% (inactive) | 
CCOC(=O)N1CCC(N2Cc3cccc(C(=O)Nc4c(C)cccc4CC)c3C2=O)CC1 | -4.1% (inactive) | 
COc1cc(CCC(=O)N2CCN(c3ccccc3Cl)CC2)cc(OC)c1OC | 9.6% (inactive) | 
O=c1nc2s/c(=C\c3ccco3)c(=O)n2nc1Cc1ccccc1 | 75.7% (active) | 
Cc1cc(/C=C2\SC(=O)N(C)C2=O)c(C)n1-c1cccc(C(=O)O)c1 | 67.4% (active) | 
COc1cc(/C=N\Nc2ccc([N+](=O)[O-])cn2)ccc1OCC(=O)O | 13.3% (inactive) | 
Cc1ccc(C)n1C(Cc1ccccc1)C(=O)O (centres undefined) | 69.6% (active) | 
COc1ccc(NC(=O)NN2CCN(C)CC2)c(OC)c1 | -2.5% (inactive) | 
Cc1ccc(C(=O)NC2CCN(C(=O)Nc3ccc(F)cc3)CC2)cc1 | 10.6% (inactive) | 
O=C(NCCN1CCOCC1)c1ccc(/C=C2\Sc3ccccc3N(Cc3ccc(F)cc3)C2=O)cc1 | -1.5% (inactive) | 
CCC(C)Cn1c(O)cc2nn(-c3nc4ccccc4s3)c(=O)c-2c1C (centres undefined) | 68.7% (active) | 
O=C1NN(c2ccccc2)C(=O)/C1=C/c1ccc(-c2cccc(C(=O)O)c2)o1 | 36.5% (inactive) | 

SMILES | inhibition (at 35 µM) | inhibition (confirmation repeats, at 20 µM) [%]
O=C(CCS(=O)(=O)c1ccc(Br)cc1)NCCc1ccc(Cl)cc1 | 19.8% (inactive) | 10.6
O=C(CCCN1C(=O)/C(=C/c2ccccc2)SC1=S)Nc1ccc(O)cc1 | -7.7% (inactive) | 
CC(=O)c1cnc(SCCN2C(=O)c3ccccc3C2=O)nc1C | -5.5% (inactive) | 
COCCN1C(=O)N(c2ccc(Cl)cc2)C(=O)C1CC(=O)Nc1cc(OC)cc(OC)c1 (centres undefined) | -6.1% (inactive) | 
Cc1cc(OC(=O)c2c(Cl)cccc2Cl)nc(C)n1 | 8.5% (inactive) | 
COc1ccc(C(=O)NCCNc2ccc([N+](=O)[O-])cn2)cc1 | -2.9% (inactive) | 
O=C(NCc1cccc(C(F)(F)F)c1)c1cccc(S(=O)(=O)N2CCN(Cc3ccccc3)CC2)c1 | -3.2% (inactive) | 
Cn1c(CCc2ccccc2)nnc1SCC(N)=O | -5.2% (inactive) | 
CCCC(=O)N1CCc2[nH]c3ccccc3c2C1 | 14.1% (inactive) | 
O=C(Nc1ccccc1)/C(=C\c1ccco1)NC(=O)c1ccco1 | 14.9% (inactive) | 
COc1cc(OC)cc(C(=O)NCCSCc2ccc(Cl)cc2)c1 | -3.9% (inactive) | 
CCOc1cc(/C=N/Nc2cc(C)nc3ccc(C)cc23)ccc1O | -6.9% (inactive) | 
Clc1ccc(CN2CCCCCC2)cc1Cl | 17.8% (inactive) | 
COCC(=O)N1CCc2ccc(NC(=O)c3ccccc3Cl)cc2C1 | 9.8% (inactive) | 
CCCC1=Nc2cc(C(=O)NCCN3CCCC3)ccc2Sc2ccccc21 | -16.5% (inactive) | 
COCc1ccc(CN2CCC(Oc3ccc(C(=O)NCc4ccccn4)cc3)CC2)o1 | -1.3% (inactive) | 
COc1cccc(NC(=O)N2CCCC2C(=O)NC2CCCCC2)c1 (centres undefined) | -0.6% (inactive) | 
COc1ccc(C(CNC(=O)c2ccc(S(=O)(=O)Nc3ccccc3F)cc2)N(C)C)cc1 (centres undefined) | 53.4% (active) | 116
Cc1ccc(N2CCN(C(=O)c3cccs3)CC2)c(C)c1 | 3.2% (inactive) | 

SMILES | inhibition (at 35 µM) | inhibition (confirmation repeats, at 20 µM) [%]
CCNc1c(NS(=O)(=O)c2ccc(C3CCCCC3)cc2)c(=O)oc2ccccc12 | 2.8% (inactive) | 
CCc1ccccc1NC(=O)c1cc(-c2ccc3c(c2)OCO3)on1 | 3.5% (inactive) | 
COc1ccccc1C(=O)Nc1ccnn1C1CCN(C(=O)C(C)(C)C)CC1 | 8.7% (inactive) | 
O=C(NCC(=O)N1CCN(c2ncc(C(F)(F)F)cc2Cl)CC1)c1ccc(Br)o1 | 3.4% (inactive) | 
COc1ccc(-c2oc3ncnc(NCCCO)c3c2-c2ccc(OC)cc2)cc1 | 7.6% (inactive) | 
CC(=O)Nc1ccc(NC(=O)CN2C(=O)COc3ccc(S(=O)(=O)N4CCCCC4)cc32)cc1 | 0% (inactive) | 
CN1CCc2nc(SC(C(=O)O)c3ccccc3)c(C#N)c(-c3cccs3)c2C1 (centres undefined) | 68.1% (active) | 
NS(=O)(=O)c1cccc(NC(=O)CC23CC4CC(CC(Br)(C4)C2)C3)c1 | -11.5% (inactive) | 
CCN(CCCNC(=O)c1ccc2c(c1)NC(=O)CN2C)c1cccc(C)c1 | 0.9% (inactive) | 
COC(=O)c1ccc(N2CCOCC2)c(NC(=O)c2ccc3c(c2)OCCO3)c1 | 4.7% (inactive) | 
CC(=O)c1cnc(SCC(=O)O)nc1C | 54.3% (active) | 68.8
Oc1c(Cl)cc(Cl)c(Cl)c1Cc1c(O)c(Cl)cc(Cl)c1Cl | -1.5% (active) | 84.7
O=C(Nc1cccc([N+](=O)[O-])c1)N1CCc2ccccc2C1 | -6.2% (inactive) | 
CCC1CCCCN1C(=O)CSc1nc2c(c(=O)n1C)SC(C)C2 (centres undefined) | -9% (inactive) | 
COc1ccc(-n2c(=O)[nH]c3cc(C(=O)NCCc4ccc(OC)c(OC)c4)ccc3c2=O)c(OC)c1 | 11% (inactive) | 
COc1ccccc1N(CC(=O)Nc1ccccc1C(=O)N1CCCC1)S(C)(=O)=O | 0.7% (inactive) | 
Cc1ccc(Nc2nc(Cl)c(C=O)s2)cc1 | 40.3% (inactive) | 44.5
CCCc1nc2c(c(=O)c3ccccc3n2C)c(=O)n1-c1cc(C)cc(C)c1 | 4.7% (inactive) | 
Cc1cc2c(=O)n(CC(=O)NCC(=O)Nc3ccc(C(C)C)cc3)cnc2s1 | 9.1% (inactive) | 
